From PubChem BioAssay (NCI)
The panel holds about 83,000 compounds, 20% with a hit somewhere; the sample as a whole holds those more often.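 A percent growth of 40 corresponds to 60% growth inhibition; 0 means no net growth; -100 means all cells died. Active threshold: below 10.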 Active and inactive are the calls of the source.

What was measured:
Test in all cases: NCI-60 one-dose screen, 48 h (100 = growth as untreated, 0 = no growth, -100 = all killed)
Details in all cases: 10 µM unless noted
T-47D breast = system: T-47D breast
BT-549 breast = system: BT-549 breast
MDA-MB-435 melanoma = system: MDA-MB-435 melanoma
SW-620 colon = system: SW-620 colon
MCF7 breast = system: MCF7 breast
HCT-116 colon = system: HCT-116 colon
HCC-2998 colon = system: HCC-2998 colon
KM12 colon = system: KM12 colon

Measured: growth

O=[N+]([O-])CC(c1ccccc1)c1c[nH]c2ccccc12 (stereo not drawn)
inactive: T-47D breast 45.1% | BT-549 breast 56.6% | SW-620 colon 27.9% | MCF7 breast 29.9% | HCT-116 colon 32.7% | HCC-2998 colon 77.2% | KM12 colon 43.6%
active: MDA-MB-435 melanoma -14.6%

COc1ccc(C(=O)c2cc(C)c(OC)c(C)c2)c(OC)c1N(C(=O)CCl)C(=O)CCl
inactive: T-47D breast 51.2% | SW-620 colon 20.3% | MCF7 breast 14% | HCC-2998 colon 13.5%
active: BT-549 breast 3.05% | MDA-MB-435 melanoma -46.8% | HCT-116 colon -0.69% | KM12 colon 6.61%

Cc1cc(C)c(S(=O)(=O)Oc2ccccc2[N+](=O)[O-])c(C)c1
inactive: T-47D breast 38.8% | BT-549 breast 40.6% | MCF7 breast 13.3% | HCT-116 colon 19.7% | HCC-2998 colon 32.1% | KM12 colon 23%
active: MDA-MB-435 melanoma -2.54% | SW-620 colon 8.04%

N/C(=N\C(N)=N\c1nc2ccccc2s1)c1ccnc(Br)c1
active: MDA-MB-435 melanoma -25.2%
inactive: T-47D breast 54.3% | BT-549 breast 41.9% | SW-620 colon 13.5% | MCF7 breast 16.6% | HCT-116 colon 20.2% | HCC-2998 colon 70.3% | KM12 colon 23.9%

Cc1ncc(C(=O)Nc2ccc(CN3CCN(C)CC3)c(C(F)(F)F)c2)cc1C#Cc1cnc(N)cc1C#N
active: MDA-MB-435 melanoma -95.8% | SW-620 colon -57.4% | MCF7 breast -75.6% | HCT-116 colon -71.5% | KM12 colon -83.1%
inactive: T-47D breast 57.8% | BT-549 breast 38% | HCC-2998 colon 54.5%

CC(c1ccccc1)C(C(=O)c1ccccc1)c1ccccc1 (stereo not drawn)
inactive: T-47D breast 91.5% | BT-549 breast 101% | MDA-MB-435 melanoma 110% | SW-620 colon 97.7% | MCF7 breast 98% | HCT-116 colon 74.5% | HCC-2998 colon 93.4% | KM12 colon 104%

Cc1ccc(-c2csc(NC(=O)CSc3nc(-c4ccccc4)cc(=O)[nH]3)n2)cc1
inactive: T-47D breast 78.1% | BT-549 breast 114% | MDA-MB-435 melanoma 106% | SW-620 colon 96.2% | MCF7 breast 82.9% | HCT-116 colon 98.5% | HCC-2998 colon 106% | KM12 colon 94.8%

O=C(N/N=C/c1cc2ccccc2n2nnnc12)Nc1ccccc1
inactive: T-47D breast 108% | BT-549 breast 114% | MDA-MB-435 melanoma 102% | SW-620 colon 107% | MCF7 breast 92.3% | HCT-116 colon 113% | HCC-2998 colon 108% | KM12 colon 104%

COc1ccc(C(=O)C2C(C#N)C(C#N)C3C=Cc4ccccc4N32)cc1 (stereo not drawn)
active: MDA-MB-435 melanoma -47.8% | MCF7 breast 9.25% | KM12 colon 6.36%
inactive: T-47D breast 42.5% | BT-549 breast 63.9% | SW-620 colon 26.5% | HCT-116 colon 15.9% | HCC-2998 colon 33.6%

COc1cc(CC(=O)n2ncc3ccc(N)cc32)cc(OC)c1OC
inactive: T-47D breast 76.2% | BT-549 breast 91.3% | MDA-MB-435 melanoma 65.3% | SW-620 colon 104% | MCF7 breast 87.5% | HCT-116 colon 97.3% | HCC-2998 colon 105% | KM12 colon 82.6%

NNC(=O)c1ccc(-n2nc(-c3ccccc3)c3ccccc32)cc1
inactive: T-47D breast 38.1% | BT-549 breast 73.6% | MDA-MB-435 melanoma 93.9% | SW-620 colon 95.5% | MCF7 breast 74% | HCT-116 colon 82.2% | HCC-2998 colon 54.8% | KM12 colon 94.8%

C=CC(=O)N[C@@H](/C=C/C(=O)OCC)Cc1ccc(-c2cc(Cl)cc(Cl)c2)cc1
active: T-47D breast -4.93% | BT-549 breast 4.23% | MDA-MB-435 melanoma 1.71% | MCF7 breast 4.06%
inactive: SW-620 colon 11.7% | HCT-116 colon 11.1% | HCC-2998 colon 41.6% | KM12 colon 24.2%

N#C/C(=C\c1ccc([N+](=O)[O-])s1)c1nc2cc(Cl)ccc2s1
active: BT-549 breast -6.72% | SW-620 colon 1.39% | MCF7 breast 4.17% | HCT-116 colon -36.4%
inactive: T-47D breast 58.7% | MDA-MB-435 melanoma 29.6% | HCC-2998 colon 14.9% | KM12 colon 81.4%

CC(=O)Nc1ccc(-n2cnc3cc(-c4ccc(OCCN5CCCCC5)cc4)ccc32)cc1
active: SW-620 colon -29% | HCT-116 colon -51.2%
inactive: T-47D breast 107% | BT-549 breast 99.4% | MDA-MB-435 melanoma 102% | MCF7 breast 70.6% | HCC-2998 colon 119% | KM12 colon 29%

C=C1C(=O)O[C@H]2[C@H]1CC/C(CNC(=O)c1cccc3ccccc13)=C\CC[C@@]1(C)O[C@@H]21
active: HCT-116 colon -21.6%
inactive: T-47D breast 46% | BT-549 breast 46.9% | MDA-MB-435 melanoma 40.2% | SW-620 colon 16.5% | MCF7 breast 24.4% | HCC-2998 colon 88% | KM12 colon 83.2%

O=C1C=CC(=O)N1c1cccc(Cl)c1
inactive: T-47D breast 93.7% | BT-549 breast 108% | MDA-MB-435 melanoma 101% | SW-620 colon 76% | MCF7 breast 112% | HCT-116 colon 89.7% | HCC-2998 colon 104% | KM12 colon 104%

CCOC(=O)c1cc(C(=O)c2ccc(Br)cc2)n2ccc(/C=C/c3cc[n+](CC(=O)c4ccc(OC)cc4)cc3)cc12
inactive: T-47D breast 90.1% | BT-549 breast 109% | MDA-MB-435 melanoma 101% | SW-620 colon 48.6% | HCT-116 colon 37.7% | HCC-2998 colon 95.1% | KM12 colon 99.2%
active: MCF7 breast -9.87%

Cc1nn(-c2ccccc2)c(Cl)c1/C=C/C(=O)c1ccc(F)cc1
inactive: T-47D breast 82.5% | BT-549 breast 92.9% | MDA-MB-435 melanoma 87% | SW-620 colon 64.7% | MCF7 breast 41.5% | HCT-116 colon 51.1% | HCC-2998 colon 107% | KM12 colon 84.9%

O=C(Cc1ccccc1)NNc1nc(Cl)nc(N2CCN(C(c3ccccc3)c3ccccc3)CC2)n1
inactive: T-47D breast 84.4% | BT-549 breast 99.3% | MDA-MB-435 melanoma 100% | SW-620 colon 82.3% | MCF7 breast 92.3% | HCT-116 colon 80% | HCC-2998 colon 73.6% | KM12 colon 97.5%

COc1ccc(C(=O)Nc2cccc(C3CCc4c(cc(OC)c(OC)c4OC)O3)c2)cc1 (stereo not drawn)
active: MDA-MB-435 melanoma -14.9%
inactive: T-47D breast 15.8% | BT-549 breast 40.9% | SW-620 colon 28.8% | MCF7 breast 33.1% | HCT-116 colon 23.1% | HCC-2998 colon 80.1% | KM12 colon 29.4%

CC(=O)CCC(=O)OCc1cc(=O)c(O)co1
inactive: T-47D breast 111% | BT-549 breast 102% | MDA-MB-435 melanoma 106% | SW-620 colon 97% | MCF7 breast 99% | HCT-116 colon 97.3% | HCC-2998 colon 87.3% | KM12 colon 93.5%

O=Cc1ccc(-c2cn3ccnc3c(-c3ccc4ncn(Cc5ccccc5)c4c3)n2)cc1
active: T-47D breast 1.99% | HCT-116 colon 7.44%
inactive: BT-549 breast 66.2% | MDA-MB-435 melanoma 87% | SW-620 colon 95.8% | MCF7 breast 52.2% | HCC-2998 colon 105% | KM12 colon 96.3%

CN1[C@@H]2CC[C@H]1/C(=C\c1ccccc1)C(=O)/C2=C/c1ccccc1
inactive: T-47D breast 56% | BT-549 breast 35% | MDA-MB-435 melanoma 25% | SW-620 colon 28.8% | MCF7 breast 20.4% | HCT-116 colon 11.9% | HCC-2998 colon 63.3% | KM12 colon 20.7%

O=C(/C(=C\c1ccc([N+](=O)[O-])cc1)S(=O)Cc1ccc(F)cc1)c1ccc(F)cc1 (stereo not drawn)
active: SW-620 colon -33.5% | HCT-116 colon -20.5%
inactive: T-47D breast 10.3% | BT-549 breast 74.6% | MDA-MB-435 melanoma 53.7% | MCF7 breast 16.4% | HCC-2998 colon 45.9% | KM12 colon 43.4%

COc1ccc(C(=O)C2C(C#N)C(C#N)C3c4ccccc4C=CN23)cc1 (stereo not drawn)
inactive: T-47D breast 61.5% | BT-549 breast 95% | MDA-MB-435 melanoma 96.1% | SW-620 colon 99.7% | MCF7 breast 91.3% | HCT-116 colon 86.1% | HCC-2998 colon 101% | KM12 colon 98.3%

COc1ccc(/C=C/c2nc(Nc3ccc(S(=O)(=O)Nc4cc(C)on4)cc3)c3ccccc3n2)cc1
inactive: T-47D breast 37.4% | BT-549 breast 85.8% | MDA-MB-435 melanoma 39.3% | SW-620 colon 70% | MCF7 breast 32.1% | HCT-116 colon 68.1% | HCC-2998 colon 69.6% | KM12 colon 49%

COc1ccc(C(=O)NNc2nc(Cl)nc(N3CCN(C(c4ccccc4)c4ccccc4)CC3)n2)cc1
active: SW-620 colon 9.22% | HCT-116 colon 9% | HCC-2998 colon -10.7%
inactive: T-47D breast 85.5% | BT-549 breast 52.2% | MDA-MB-435 melanoma 90.6% | MCF7 breast 89.3% | KM12 colon 92.4%

COc1ccc(-c2[nH][nH]c(=O)c2-c2nc3ccccc3s2)cc1
inactive: T-47D breast 109% | BT-549 breast 97.6% | MDA-MB-435 melanoma 101% | SW-620 colon 101% | MCF7 breast 93.9% | HCT-116 colon 101% | HCC-2998 colon 99.6% | KM12 colon 101%

O=C(Cc1ccc(/C=C/C(=O)c2ncc[nH]2)cc1)Nc1ccc(Cl)cc1
inactive: T-47D breast 23.2% | BT-549 breast 29.3% | MDA-MB-435 melanoma 23.8% | MCF7 breast 13% | HCC-2998 colon 79.4%
active: SW-620 colon -35.3% | HCT-116 colon -47.5% | KM12 colon -39%

Cc1ccc(C(=O)/C(=C\c2ccc([N+](=O)[O-])cc2)S(=O)Cc2ccc(F)cc2)cc1 (stereo not drawn)
active: T-47D breast -26.6% | BT-549 breast -0.818% | SW-620 colon -27.7% | MCF7 breast 7.88% | HCT-116 colon -70.7%
inactive: MDA-MB-435 melanoma 45.5% | HCC-2998 colon 22.8% | KM12 colon 19.4%

Cc1ccc(-n2c3c(c(-c4ccccc4)c2-c2ccccc2)C2=NCCN2C=N3)cc1
inactive: T-47D breast 72.7% | BT-549 breast 107% | MDA-MB-435 melanoma 97.8% | SW-620 colon 89.9% | MCF7 breast 86.8% | HCT-116 colon 76.5% | HCC-2998 colon 108% | KM12 colon 90.5%
